Bioassay records (PubChem)
TCR act – T cell receptor activation | Potency, µM (series often up to 9.22 µM), for the others: at the top dose activation of IL-2 secretion, usual class: activators | 330,000 tested, under 10 active | AID 504894 | primary human leukocytes, anti-CD3, IL-2 HTRF, 48 h; further: % of control where 0% means no effect
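Primary human leukocytes were stimulated with a-CD3 beads plus compounds for 48 hr without co-stimulation; secreted IL-2 was quantified by HTRF using a-IL-2-K (europium cryptate) and a-IL-2-d2, excited at 320nm with acceptor emission read at 665nm.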
ClpP mod – qHTS Assay for Activators of ClpP | actives 1.9% (n = 340,000) | Potency, µM (series often up to 57.5 µM), for inactives: at the top dose activity change, negative = active | ATP-dependent Clp protease proteolytic subunit (Bacillus subtilis (strain 168)), P80244 | purified B. subtilis ClpP, FRET peptide cleavage, 20 min; active means well fitted falling curve with a large enough effect; inconclusive means small, poorly fitted or top-dose-only effect; inactive means no such curve, though single readings can be large or run the other way; further: potency means the concentration at half of the fitted maximal effect; the source files actives as falling curves though it sought activators and does not explain the sign; nearly all actives have a fitted effect of over 65% in size
Target sequence (P80244 whole entry, looked up): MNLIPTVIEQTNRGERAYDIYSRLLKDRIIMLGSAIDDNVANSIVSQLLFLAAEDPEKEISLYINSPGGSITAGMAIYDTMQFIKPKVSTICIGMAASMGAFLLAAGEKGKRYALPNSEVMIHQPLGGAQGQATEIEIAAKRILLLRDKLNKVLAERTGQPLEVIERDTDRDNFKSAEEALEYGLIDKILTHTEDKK
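ClpP 10 microg/mL final, pH 8 Tris/KCl buffer with BSA, glycerol, Tween-20; compound pinned in; FRET-FV substrate; RT 20 min; Ex320/Em430; ΔFRET vs ADEP 5.8 microM, DMSO, no enzyme.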
Mito fusion act – mitochondrial division inhibition or fusion activation; S. cerevisiae fusion-defective mutant growth rescue, CellTiterGlo 48 h; Potency, µM (series often up to 46.1 µM), for the others: top-dose growth rescue (activation), most hits filed as activators; actives 0.23% (n = 320,000); further: potency means the concentration at half of the fitted maximal effect; % of control where 0% means no effect; nearly all actives have a fitted effect of over 45% in size
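Read-out: ATP-based luminescence (CellTiterGlo, 10 min ambient) reporting growth of fusion-defective ts yeast after 48 hours at 37C on glycerol/ethanol YPEG medium in the presence of compound.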
GRP78 ERSR act – ER stress response induction in glioma | U87-MG GRP78 promoter luciferase reporter, 16 h | Potency, µM, for inactives: at the top dose activation, actives largely listed as activators | actives 0.02% (n = 420,000); further: potency means the concentration at half of the fitted maximal effect; series mostly up to about 76 µM; % of control where 0% means no effect; nearly all actives have a fitted effect of over 35% in size
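Stably transfected U87-MG human glioma cells carrying a GRP78-based luminescent sensor were seeded at 1000 cells/well, pin-dosed with compounds and incubated 16 h. Luciferase reagent was then added, and end-point luminescence was read after 10 min at room temperature.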
AT treatment – potential ataxia-telangiectasia treatments restoring KAP-1 phosphorylation. AID 485349. Potency, µM (top dose mostly 57.5 µM), for inactives: at the top dose activation, hits mostly activators. actives 0.19% (n = 320,000). F2112 A-T fibroblasts, KAP-1 phosphorylation AlphaLISA; neocarzinostatin DNA damage 30 min before lysis; further: potency means the concentration at half of the fitted maximal effect; % of control where 0% means no effect; nearly all actives have a fitted effect of over 45% in size
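hTERT-immortalized A-T patient fibroblasts (F2112), 500 cells/well in OPTI-MEM, 1% FBS, got compounds for 60 min, then NCS for 30 min at 37C. Lysates were then assayed for phospho-KAP-1 by AlphaLISA (anti-pKAP1 donor, anti-KAP1 acceptor beads), 6 hr at 25C.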
MBNL1-CUG inh – blocks human MBNL1 binding to CUG repeat RNA | Q9NR56 | TR-FRET MBNL1-His/biotin-(CUG)12 binding, 665/545 ratio | Potency, µM (highest dose often 57.5 µM), without a hit: top-dose activity change, negative = inhibition, hits mostly inhibitors | actives 0.036% (n = 280,000); active means well fitted inhibition curve with a large enough effect in the signal ratio, with a control signal flat, not every such curve was filed as active; inconclusive means small, poorly fitted or top-dose-only effect, or effect the other way, or a change in a side signal; inactive means no such curve, though single readings can be large or run the other way; the % refers to the signal ratio; further: potency means the concentration at half of the fitted maximal effect; on the % scale 0 is the no-effect control and ±100 the full control effect
Target sequence (Q9NR56 whole entry, looked up): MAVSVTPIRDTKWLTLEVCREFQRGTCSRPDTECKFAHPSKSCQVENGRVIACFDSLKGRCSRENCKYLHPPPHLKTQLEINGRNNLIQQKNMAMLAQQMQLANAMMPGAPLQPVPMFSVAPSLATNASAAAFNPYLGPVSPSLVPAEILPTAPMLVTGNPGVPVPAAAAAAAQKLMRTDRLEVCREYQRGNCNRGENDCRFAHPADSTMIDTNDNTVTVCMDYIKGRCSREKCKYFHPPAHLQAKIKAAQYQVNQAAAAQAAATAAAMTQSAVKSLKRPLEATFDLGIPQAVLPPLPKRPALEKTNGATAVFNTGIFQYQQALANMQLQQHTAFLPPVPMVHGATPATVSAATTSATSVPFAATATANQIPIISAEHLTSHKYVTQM
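Compound titration spanned 92 nM–58 uM against the MBNL1-His/biotin-(CUG)12 complex. After 60 min at room temperature with 5 nM streptavidin-XL665 and 0.055 ng/ul terbium anti-His, ratiometric 665/545 nm emission (Ex 340 nm) normalized to controls.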
Active calls of the source: *; ? = inconclusive; / = not tested or not shown; [ ] = dose if it differs, or a comment. Only some compounds are listed: those with a hit (about 1.8% of all), similar ones and a draw of the others. Unless noted, the call rests on the fitted dose curve; in most records, active means well fitted curve in the direction sought with a large enough effect; inconclusive means small, poorly fitted or top-dose-only effect, or another doubt; inactive means no such curve, though single readings can be large; an effect the other way counts as inactive or inconclusive.

SMILES	TCR act	ClpP mod	Mito fusion act	GRP78 ERSR act	AT treatment	MBNL1-CUG inh
Cc1cc(C)n(C(=O)c2ccc(NC(=O)C3COc4ccccc4O3)cc2)n1 (configuration not stated)	5%	35µM*	11%	4%	/	10%
CN1CCCCc2c1nc1ccccc1c2N (tested in a mixture with another compound)	4%	-15%	7%	-1%	5%	-7%
c1ccc(-c2cc(-c3nnco3)c3ccccc3n2)nc1	2%	/	6%	-8%	-1%	?
O=C(O)CCC(=O)N1CCN(c2ccccn2)CC1	-3%	25µM*	0%	-3%	2%	-2%
CC/C(O)=N/S(=O)(=O)c1ccc(-c2c(-c3ccccc3)noc2C)cc1	/	/	/	-2%	/	/
O=C(NCc1nnnn1-c1ccc(Cl)cc1)c1ccc(Br)o1	9%	16µM*	5%	-6%	-4%	/
CC1=C(C(N)=O)C(c2cccc(Br)c2)n2nc(SCc3ccccc3Cl)nc2N1 (configuration not stated)	/	-10%	/	-2%	/	/
C=CCNc1nc(NCc2cccc(OC)c2)c2sc(-c3ccccc3)cc2n1	/	20µM*	/	-1%	/	/
COC(=O)c1cn([C@@H]2C[C@@H](C(=O)Nc3cccc(SC)c3)N(C3CCCCCC3)C2)nn1	/	/	/	13%	/	/
N#CCCn1c(=O)c(-c2cccc(C#N)c2)nc2cnc(N3CCOCC3)nc21	/	/	/	-2%	/	/
CN(C)c1ccc(/C=C2\C(=O)Nc3ccccc32)cc1	/	0%	13µM*	?	/	?
CCOC(=O)c1cc(-c2nnc(-c3ccc(Oc4ccccc4)cc3)o2)c(C)nc1C	0%[46.1 µM]	3.2µM*	-8%	-4%	2%	4%
COc1ccccc1Cc1c(-c2ccc(F)cc2)nc2c(C)cc(Br)cn12	/	-2%	/	35µM*	/	/
COc1ccccc1-c1ccnc(-n2ncc(C(=O)N(C)C(C)c3nc(C)cs3)c2C2CC2)n1 (configuration not stated)	/	/	/	4%	/	/
Cc1ccc(F)cc1CNC(=O)c1sc2ncnc(NCC3CCCO3)c2c1C (configuration not stated)	/	/	/	-2%	/	/
COc1cccc(CNC(=O)c2cc3cccc4c3n2CC(C)S4)c1OC (configuration not stated)	/	35µM*	/	-2%	/	/
COCCNC(=O)c1ccc2c(=O)n(CCOC)c(=O)[nH]c2c1	1%	25µM*	-4%	-3%	2%	-6%
O=C(Nc1cc(S(=O)(=O)N2CCCCCC2)ccc1OCC(F)(F)F)C1CCC1	-5%	2%	0%	-3%	14%	2%
Cc1ncsc1CCC(=O)N1CCCC(c2nc(-c3ccncc3)ncc2-c2ccccc2)C1 (configuration not stated)	/	/	/	-4%	/	/
O=C(c1ccc([N+](=O)[O-])o1)N1CCN(c2nc3c(F)cc(F)cc3s2)CC1	1%	-2%	?	-2%	1%	/
CSc1nc(Oc2ccc(=O)n(C)n2)nc(N(C)C)n1	/	-3%	5%	-5%	-3%	0%
c1ccc2c(c1)ncn2Cc1nnc2sc(-c3ccc4c(c3)OCO4)nn12	6%	28µM*	2%	-4%	9%	12%
CCOC(=O)N1CCC(NC(=O)CSCc2nc(-c3ccc(OC)c(OC)c3)oc2C)CC1	1%	8.9µM*	0%	-1%	-5%	3%
Cc1cc(Nc2ncc(Cl)cc2Cl)n(-c2ccccc2C)n1	0%[46.1 µM]	-11%	22µM*	1%	12%	?
CCOc1ccc(S(=O)(=O)N2CCCCC2)cc1NC(=O)C1CCC1	-2%	14µM*	1%	0%	-5%	/
SMILES	TCR act	ClpP mod	Mito fusion act	GRP78 ERSR act	AT treatment	MBNL1-CUG inh
Cc1c(C)c2ccc(OCC(=O)N(C)C)c(C)c2oc1=O	6%	-1%	-2%	1%	2%	17%
CNC(=S)N(CCc1ccccc1)Cc1cc2cc(OC)c(OC)cc2[nH]c1=O	-9%[46.1 µM]	35µM*	-2%	-1%	-6%	/
CCNC(=O)N1c2ccc(OC)cc2C(C)=CC1(C)C	-1%	32µM*	-4%	-4%	-6%	9%
Cc1ccc2c(c1)cc(CN(C)Cc1nc(C)cs1)c(=O)n2C	/	/	/	-2%	/	/
C[C@@H]1CN(Cc2ccc3c(c2)CN(C(=O)CN2CCOc4ccccc4C2)CCO3)C[C@H](C)O1	/	/	/	-2%	/	/
Cc1cc(C)cc(C(=O)NCc2nc(-c3cccc(NC(=O)c4ccccn4)c3)oc2C)c1	/	/	/	-2%	/	/
O=C(O)c1cnn2c(C(F)(F)F)cc(-c3ccco3)nc12	0%	-3%	-1%	-2%	-4%	?
C[C@]12CCC3c4ccc(OC(=O)c5ccccc5)cc4CCC3C1CCC2=O (some centres not stated)	/	/	/	-2%	/	/
COc1ccc(OC)c(CCNC(=O)c2cc3cccc4c3n2CC(C)S4)c1 (configuration not stated)	/	32µM*	/	-4%	/	/
CC(=O)c1cccc(NC(=S)NC(=O)c2cccc(C)c2)c1	10%[46.1 µM]	16µM*	26%	4%	5%	/
CCN(CC)c1nc(C#N)cc(-c2ccc(OC)cc2)n1	-12%	35µM*	9%	-6%	13%	6%
Nc1cc2[nH]c(=O)c3ccccc3c2cc1Br	-6%	-12%	/	-4%	/	/
COCCn1c(=O)c(-c2ccc(F)cc2)nc2cnc(N3CCOCC3)nc21	/	/	/	-1%	/	/
COc1ccc(OC)c(NC(=O)CSc2nc3n[nH]c(C)c3c(=N)n2-c2cccc(Cl)c2C)c1	-1%	/	6.3µM*	-5%	0%	1%
